Measurements reported in PubChem BioAssay AID1159580 (chemical genetic matrix, 2015).
Where “and” joins values, the source holds several entries; their conditions need not be identical. Equal values may be shown once. Screen size: about 5,500 compounds; about 2,000 (36%) were called active. Not shown: some 18% with an inconclusive outcome. Cut-off read from the data, not from the text of the source: active = normalized growth mostly below about 0.91 (no sharp cut-off); inconclusive = no clear call, values can overlap the other calls; inactive = mostly above about 0.92. The list shows a part of the results.

Assay: chemical genetic growth profiling, strain panel (AID 1159580);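 note: tested at 20 µM; growth read once vehicle control cultures reached saturation at 30 °C; 1 = growth at the plate median or of vehicle wells; lower values mean less growth of the strain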
Details: growth OD

Measured: normalized growth

CC(C)(C)NCC(O)c1ccc(O)c(CO)c1 (stereo not given)
inactive: S. cerevisiae deletion strains, locus YJR075W, strain HOC1, hits give low values 0.997 and 1.01 | S. cerevisiae deletion strains, locus YKL009W, strain mrt4, hits give low values 1.02 | S. cerevisiae deletion strains, locus YKL068W, hits give low values 1.01 | S. cerevisiae deletion strains, locus YKL085W, strain MDH1 (second series), hits give low values 1.03 | S. cerevisiae deletion strains, locus YKL085W, strain MDH1, hits give low values 1.03 | S. cerevisiae deletion strains, locus YKL160W, strain elf1, hits give low values 1.02 | S. cerevisiae deletion strains, locus YKL190W, strain CNB1, hits give low values 1.02 | S. cerevisiae deletion strains, locus YKR001C, strain vps1, hits give low values 1.01 | S. cerevisiae deletion strains, locus YKR026C, strain gcn3, hits give low values 0.999 | S. cerevisiae deletion strains, locus YKR091W, strain srl3, hits give low values 1 | S. cerevisiae deletion strains, locus YLL001W, strain dnm1, hits give low values 1.02 | S. cerevisiae deletion strains, locus YLL026W, hits give low values 1 | S. cerevisiae deletion strains, locus YLL041C, strain sdh2, hits give low values 1.02 | S. cerevisiae deletion strains, locus YLR027C, strain aat2, hits give low values 1.01 | S. cerevisiae deletion strains, locus YLR039C, strain RIC1, hits give low values 1.06 | S. cerevisiae deletion strains, locus YLR058C, strain SHM2, hits give low values 1.01 | S. cerevisiae deletion strains, locus YLR102C, strain apc9, hits give low values 1.01 | S. cerevisiae deletion strains, locus YLR113W, strain HOG1, hits give low values 1.01 | S. cerevisiae deletion strains, locus YLR221C, strain rsa3, hits give low values 1.01 | S. cerevisiae deletion strains, locus YLR258W, strain gsy2, hits give low values 1.02 | S. cerevisiae deletion strains, locus YLR262C, strain YPT6 (second series), hits give low values 1 | S. cerevisiae deletion strains, locus YLR262C, strain YPT6, hits give low values 1.04 | S. cerevisiae deletion strains, locus YLR268W, strain sec22, hits give low values 1.02 | S. cerevisiae deletion strains, locus YLR320W, strain mms22, hits give low values 1.02 | S. cerevisiae deletion strains, locus YLR330W, strain CHS5, hits give low values 1.01 | S. cerevisiae deletion strains, locus YLR342W, strain FKS1 (second series), hits give low values 1.04 | S. cerevisiae deletion strains, locus YLR342W, strain FKS1, hits give low values 1.01 | S. cerevisiae deletion strains, locus YLR357W, strain rsc2, hits give low values 1.04 | S. cerevisiae deletion strains, locus YLR370C, strain arc18, hits give low values 1.01 | S. cerevisiae deletion strains, locus YLR371W, strain rom2, hits give low values 1 | S. cerevisiae deletion strains, locus YLR384C, strain iki3, hits give low values 1.02 | S. cerevisiae deletion strains, locus YLR418C, strain cdc73, hits give low values 1.05 | S. cerevisiae deletion strains, locus YML016C, strain PPZ1, hits give low values 1.01 | S. cerevisiae deletion strains, locus YML032C, strain rad52, hits give low values 1.01 | S. cerevisiae deletion strains, locus YML120C, strain ndi1, hits give low values 1 | S. cerevisiae deletion strains, locus YML124C, strain tub3, hits give low values 1.01 | S. cerevisiae deletion strains, locus YMR058W, strain fet3, hits give low values 1 | S. cerevisiae deletion strains, locus YMR078C, strain ctf18, hits give low values 1.02 | S. cerevisiae deletion strains, locus YMR125W, strain sto1, hits give low values 1.03 | S. cerevisiae deletion strains, locus YMR129W, hits give low values 1.01 | S. cerevisiae deletion strains, locus YMR205C, strain PFK2, hits give low values 1.02 | S. cerevisiae deletion strains, locus YMR223W, strain ubp8, hits give low values 1.06 | S. cerevisiae deletion strains, locus YMR231W, strain pep5, hits give low values 1.01 | S. cerevisiae deletion strains, locus YMR263W, strain SAP30, hits give low values 1.02 and 1 | S. cerevisiae deletion strains, locus YMR307W, strain GAS1, hits give low values 1.11 and 0.997 and 0.979 | S. cerevisiae deletion strains, locus YNL067W, strain RPL9B, hits give low values 1.01 | S. cerevisiae deletion strains, locus YNL071W, strain lat1, hits give low values 1 | S. cerevisiae deletion strains, locus YNL128W, strain TEP1, hits give low values 1.02 | S. cerevisiae deletion strains, locus YNL175C, strain NOP13, hits give low values 1 and 1.03 | S. cerevisiae deletion strains, locus YNL183C, strain NPR1, hits give low values 0.974 | S. cerevisiae deletion strains, locus YNL197C, strain WHI3, hits give low values 1 and 1.01 | S. cerevisiae deletion strains, locus YNL209W, strain ssb2, hits give low values 1.02 | S. cerevisiae deletion strains, locus YNL224C, strain SQS1, hits give low values 0.996 and 1 | S. cerevisiae deletion strains, locus YNL233W, strain BNI4, hits give low values 0.99 | S. cerevisiae deletion strains, locus YNL248C, strain rpa49, hits give low values 1.03 | S. cerevisiae deletion strains, locus YNL250W, strain rad50, hits give low values 1.02 | S. cerevisiae deletion strains, locus YNL271C, strain bni1, hits give low values 1.02 | S. cerevisiae deletion strains, locus YNL298W, strain CLA4, hits give low values 1.02 | S. cerevisiae deletion strains, locus YNL307C, strain MCK1, hits give low values 1.02 | S. cerevisiae deletion strains, locus YNL322C, strain KRE1 (second series), hits give low values 1.01 | S. cerevisiae deletion strains, locus YNL322C, strain KRE1, hits give low values 1.01 and 1.03 | S. cerevisiae deletion strains, locus YNR049C, strain mso1, hits give low values 1.01 | S. cerevisiae deletion strains, locus YNR052C, strain pop2, hits give low values 1.02 | S. cerevisiae deletion strains, locus YOL006C, strain TOP1, hits give low values 1.05 | S. cerevisiae deletion strains, locus YOL012C, strain htz1 1.03 | S. cerevisiae deletion strains, locus YOL147C, strain pex11, hits give low values 1.02 | S. cerevisiae deletion strains, locus YOR001W, strain rrp6, hits give low values 1.01 | S. cerevisiae deletion strains, locus YOR061W, strain CKA2, hits give low values 1.01 | S. cerevisiae deletion strains, locus YOR069W, strain VPS5, hits give low values 1.01 | S. cerevisiae deletion strains, locus YOR070C, strain gyp1, hits give low values 1.02 | S. cerevisiae deletion strains, locus YOR080W, strain dia2, hits give low values 1.03 | S. cerevisiae deletion strains, locus YOR083W, strain WHI5 (second series), hits give low values 1.01 | S. cerevisiae deletion strains, locus YOR083W, strain WHI5, hits give low values 0.966 | S. cerevisiae deletion strains, locus YOR106W, strain vam3, hits give low values 1.01 | S. cerevisiae deletion strains, locus YOR136W, strain idh2, hits give low values 1.02 | S. cerevisiae deletion strains, locus YOR144C, strain elg1, hits give low values 1.02 | S. cerevisiae deletion strains, locus YOR184W, strain ser1, hits give low values 1.02 | S. cerevisiae deletion strains, locus YOR231W, strain MKK1, hits give low values 1.02 | S. cerevisiae deletion strains, locus YOR265W, strain rbl2, hits give low values 1.01 | S. cerevisiae deletion strains, locus YOR270C, strain vph1, hits give low values 1.02 | S. cerevisiae deletion strains, locus YOR290C, strain snf2, hits give low values 1.03 | S. cerevisiae deletion strains, locus YOR316C, strain cot1, hits give low values 1.01 | S. cerevisiae deletion strains, locus YPL051W, strain arl3, hits give low values 1.01 | S. cerevisiae deletion strains, locus YPL055C, strain LGE1, hits give low values 1.01 | S. cerevisiae deletion strains, locus YPL078C, strain atp4, hits give low values 1 | S. cerevisiae deletion strains, locus YPL106C, strain sse1, hits give low values 1.04 | S. cerevisiae deletion strains, locus YPL240C, strain hsp82, hits give low values 1.02 | S. cerevisiae deletion strains, locus YPL241C, strain CIN2, hits give low values 1.01 | S. cerevisiae deletion strains, locus YPL256C, strain CLN2, hits give low values 1.04 | S. cerevisiae deletion strains, locus YPR119W, strain clb2, hits give low values 1.01 | S. cerevisiae deletion strains, locus YPR141C, strain kar3, hits give low values 1.01 | S. cerevisiae deletion strains, locus YPR163C, strain tif3, hits give low values 1.02 | S. cerevisiae deletion strains, locus YPR167C, strain met16, hits give low values 1.02 | S. cerevisiae deletion strains, strain wtn01, hits give low values 1.04 | S. cerevisiae strains, strain wild type, hits give low values 1.01
